The campaign covered roughly 65,000 compounds. About 370 (0.57%) were called active.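 The calls were made as follows: active = activation above the screen-wide mean activation plus 3 SD (cut at about 19% in these data); inactive = the rest.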 This excerpt belongs to a sample that is enriched for actives.
Biological target: 5-hydroxytryptamine receptor 1A (Homo sapiens) (UniProt P08908)
Assay: human 5-HT1a receptor agonists, primary screen, cell-based, CHO, Ga15 NFAT-bla reporter (AID 567);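 also: 0% = DMSO wells and 100% = 5-CT at EC100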
Details: CHO 5-HT1a Ga15 NFAT-bla reporter, FRET ratio; at 10 µM; hits give high values

5-hydroxytryptamine receptor 1A (Homo sapiens), sequence (P08908 whole entry, looked up): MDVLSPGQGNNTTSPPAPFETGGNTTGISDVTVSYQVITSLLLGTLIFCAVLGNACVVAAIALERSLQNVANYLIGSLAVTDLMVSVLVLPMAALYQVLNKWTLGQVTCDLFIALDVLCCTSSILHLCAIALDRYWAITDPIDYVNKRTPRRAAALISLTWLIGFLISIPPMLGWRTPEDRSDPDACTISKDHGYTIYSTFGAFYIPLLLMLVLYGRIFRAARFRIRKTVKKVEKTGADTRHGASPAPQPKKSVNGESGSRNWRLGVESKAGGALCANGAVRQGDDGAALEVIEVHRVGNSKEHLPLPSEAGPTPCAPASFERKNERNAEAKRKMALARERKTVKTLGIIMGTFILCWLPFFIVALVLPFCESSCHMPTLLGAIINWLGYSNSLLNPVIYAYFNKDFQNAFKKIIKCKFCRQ

Compound | activation
COC(=O)C(O)(c1ccc(NC(=O)c2ccco2)c(OC)c1)C(F)(F)F (stereo not given) | -0.22% (inactive)
CC(=O)N(C1=NCCCS1)c1ccccc1F | -0.07% (inactive)
O=C(O)C1CSC(c2cccnc2)N1 (stereo not given) | -3.3% (inactive)
O=C(c1cc2nc(-c3ccccc3)cc(-c3ccccc3)n2n1)N1CCC2(CC1)OCCO2 | 0.72% (inactive)
CCc1cccc2c(C#N)cn(CC(=O)N3CCOCC3)c12 | 60.2% (active)
CC1(C)C(c2ccccc2)=NC(c2cccnc2)=[N+]1[O-] | 49.7% (active)
CC(=O)N1CN2CN(C(C)=O)CC(C(=O)c3ccc(Br)cc3)(C2)C1 | 0.98% (inactive)
Cc1ccc(Cn2nnnc2CN2CCC(n3nnc4ccccc43)CC2)cc1 | -1.46% (inactive)
Cc1ccc2c(c1)C1CN(C)CCC1N2C(=O)Cn1nnc(-c2ccccc2F)n1 (stereo not given) | 1.76% (inactive)
CN1CCN(Cc2ccccc2C(F)(F)F)CC1 | -1.3% (inactive)
CCOC(=O)C1CN(C)CCC1=O (stereo not given) | -3.2% (inactive)
O=C(c1cc(-c2ccncc2)nc2ccccc12)N1CCC2(CC1)OCCO2 | -2.03% (inactive)
Cc1cccc(-n2c(C)nc3cc(C(=O)N4CCC5(CC4)OCCO5)ccc32)c1 | 27.3% (active)
Fc1cccc(F)c1CN1CCN(Cc2c(F)cccc2F)CC1 | -2.86% (inactive)
COC(=O)C(c1ccccc1)N1CCCCCC1 (stereo not given) | 1.53% (inactive)

Reference: PubChem BioAssay AID567 (The Scripps Research Institute Molecular Screening Center, 2006)
